Assay results taken from ChEMBL document CHEMBL1961873, “Compounds: GSK PKIS; Assays: Nanosyn kinase panel” (2012).

Each compound was assayed against Ephrin type-A receptor 4 (Homo sapiens) (UniProt P54764). Conditions: at 1 µM.
Sequence of Ephrin type-A receptor 4 (Homo sapiens) (P54764 whole entry): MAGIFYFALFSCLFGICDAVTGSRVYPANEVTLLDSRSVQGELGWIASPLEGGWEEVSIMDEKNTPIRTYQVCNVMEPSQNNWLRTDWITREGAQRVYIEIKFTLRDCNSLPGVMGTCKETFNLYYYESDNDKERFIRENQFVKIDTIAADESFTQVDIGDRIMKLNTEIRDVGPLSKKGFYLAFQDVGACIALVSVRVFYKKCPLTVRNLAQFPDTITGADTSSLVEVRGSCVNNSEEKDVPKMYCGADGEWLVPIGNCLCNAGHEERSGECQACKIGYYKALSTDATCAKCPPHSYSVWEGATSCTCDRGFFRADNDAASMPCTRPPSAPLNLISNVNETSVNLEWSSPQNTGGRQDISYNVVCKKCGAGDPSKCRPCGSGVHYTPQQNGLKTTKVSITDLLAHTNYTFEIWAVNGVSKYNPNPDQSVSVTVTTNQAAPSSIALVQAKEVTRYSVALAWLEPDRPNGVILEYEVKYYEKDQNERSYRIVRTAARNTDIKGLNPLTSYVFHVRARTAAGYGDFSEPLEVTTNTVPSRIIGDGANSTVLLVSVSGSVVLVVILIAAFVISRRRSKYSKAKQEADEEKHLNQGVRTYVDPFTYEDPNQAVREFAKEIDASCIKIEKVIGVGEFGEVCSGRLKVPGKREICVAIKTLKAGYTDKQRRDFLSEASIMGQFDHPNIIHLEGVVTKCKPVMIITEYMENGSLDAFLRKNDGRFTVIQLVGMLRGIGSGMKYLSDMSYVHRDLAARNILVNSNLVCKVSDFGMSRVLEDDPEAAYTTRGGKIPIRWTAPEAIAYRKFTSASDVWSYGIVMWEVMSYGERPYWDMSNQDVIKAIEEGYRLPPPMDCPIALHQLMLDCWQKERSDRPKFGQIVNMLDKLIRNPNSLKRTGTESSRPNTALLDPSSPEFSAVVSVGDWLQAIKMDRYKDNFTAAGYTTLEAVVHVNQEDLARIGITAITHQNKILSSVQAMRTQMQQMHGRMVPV

In order of rising inhibition:
1. CCn1c(-c2nonc2N)nc2cnc(Oc3cccc(NC(=O)c4ccc(N(C)C)cc4)c3)cc21  -0.31%
2. COc1ccc(-c2cc3c(N)ncnc3o2)cc1  1.4%
3. N#Cc1c(NC(=O)c2ccc(F)cc2)sc2c1CCCC2  2.26%
4. c1ccc(-c2nc3n(c2-c2ccc4c(c2)OCO4)CCC3)nc1  2.75%
5. CCn1cc(-c2ccnc3[nH]ccc23)c(-c2cccc(NC(=O)Nc3ccc(OCc4ccccc4)cc3)c2)n1  3.4%
6. O=C(Nc1n[nH]c2cc(-c3ccc(F)cc3)ccc12)C1CC1  4.17%
7. COC(=O)c1sc(-n2cnc3cc(OC)c(OC)cc32)cc1OCc1ccccc1C(F)(F)F  4.17%
8. COc1cc(N2CCN(C(C)C)CC2)ccc1Nc1nc(Nc2ccc(F)cc2C(N)=O)c2cc[nH]c2n1  6.43%
9. CNC(=O)c1cc(-c2ccc(F)cc2)cc(-c2ccc(S(=O)(=O)N3CCCC3)cc2)c1N  6.55%
10. CCn1c(-c2nonc2N)nc2c(C#CC(C)(C)O)ncc(OC3CCNCC3)c21  6.59%
11. CC1=C(C(=O)Nc2cc(Cl)c3[nH]ncc3c2)C(c2ccc(C(F)(F)F)cc2)CC(=O)N1 (stereo unspecified)  6.71%
12. CN1CCC(n2cnc(-c3ccc(F)cc3)c2-c2ccnc(N)n2)CC1  7.11%
13. Cc1cccc2c1NC(=O)/C2=N\Nc1ccc(S(N)(=O)=O)cc1  7.18%
14. CCc1nn2ncccc2c1-c1ccnc(NC2CC2)n1  8.02%
15. CCn1c(-c2nonc2N)nc2ccccc21  9.13%
16. Fc1cccc(COc2ccc(Nc3ncnc4sc(-c5ccco5)cc34)cc2Cl)c1  9.74%
17. CC(C)(CO)CNC(=O)c1ccc2c(c1)/C(=N/Nc1ccc(S(N)(=O)=O)cc1)C(=O)N2  10.3%
18. c1cc(-c2cnn3nc(N4CCOCC4)ccc23)nc(NC2CC2)n1  10.9%
19. NS(=O)(=O)c1ccc(Nc2ncc(-c3ccccc3)o2)cc1  12%
20. CN1CCC(n2cnc(-c3ccc(F)cc3)c2-c2ccnc(Nc3ccccc3)n2)CC1  13.3%
21. COc1ccc(-c2cc(-c3c[nH]nc3-c3ccccn3)ccn2)cc1  14.1%
22. Fc1ccc(-c2cc(-c3c[nH]nc3-c3ccccn3)ccn2)cc1  14.8%
23. CNC(=O)c1cncc(/C=C/c2ccccc2Cl)c1  15%
24. COc1ccc(CNC(=O)c2ccc(-c3cc(-c4nnc(C)o4)ccc3C)cc2)cc1  15.7%
25. COc1ccc2[nH]c3c4[nH]c5ccc(OC)cc5c4c4c(c3c2c1)C(=O)NC4=O  22.6%
26. Clc1ccc(-c2nn3ncccc3c2-c2ccnc(Nc3ccccc3)n2)cc1  23.3%
27. COc1ccc2c(-c3ccnc(Nc4cccc(OC(F)(F)F)c4)n3)cnn2n1  24.1%
28. COc1cccc(-c2c[nH]c3c(N/N=C/c4ccncc4)ncnc23)c1  30.5%
29. NS(=O)(=O)c1ccc(N/N=C2\C(=O)Nc3ccc4ncccc4c32)cc1  31%
30. COC(=O)Nc1nc2ccc(Oc3ccc(NC(=O)Nc4cccc(Cl)c4)cc3)cc2[nH]1  62.9%
31. COc1cc(Nc2nccc(Nc3ccc4c(C)n[nH]c4c3)n2)cc(OC)c1OC  75.2%
32. COc1ccc(-c2oc3ncnc(N)c3c2-c2ccc(NC(=O)Nc3cc(C(F)(F)F)ccc3F)cc2)cc1  87.6%
33. Cc1ccc(O)cc1Nc1ccnc2cc(-c3ccccn3)ccc12  90.9%

What follows are compounds tested against T1, Ephrin type-B receptor 2 (Homo sapiens) (UniProt P29323). Conditions: at 0.1 µM.
T1 sequence (whole entry): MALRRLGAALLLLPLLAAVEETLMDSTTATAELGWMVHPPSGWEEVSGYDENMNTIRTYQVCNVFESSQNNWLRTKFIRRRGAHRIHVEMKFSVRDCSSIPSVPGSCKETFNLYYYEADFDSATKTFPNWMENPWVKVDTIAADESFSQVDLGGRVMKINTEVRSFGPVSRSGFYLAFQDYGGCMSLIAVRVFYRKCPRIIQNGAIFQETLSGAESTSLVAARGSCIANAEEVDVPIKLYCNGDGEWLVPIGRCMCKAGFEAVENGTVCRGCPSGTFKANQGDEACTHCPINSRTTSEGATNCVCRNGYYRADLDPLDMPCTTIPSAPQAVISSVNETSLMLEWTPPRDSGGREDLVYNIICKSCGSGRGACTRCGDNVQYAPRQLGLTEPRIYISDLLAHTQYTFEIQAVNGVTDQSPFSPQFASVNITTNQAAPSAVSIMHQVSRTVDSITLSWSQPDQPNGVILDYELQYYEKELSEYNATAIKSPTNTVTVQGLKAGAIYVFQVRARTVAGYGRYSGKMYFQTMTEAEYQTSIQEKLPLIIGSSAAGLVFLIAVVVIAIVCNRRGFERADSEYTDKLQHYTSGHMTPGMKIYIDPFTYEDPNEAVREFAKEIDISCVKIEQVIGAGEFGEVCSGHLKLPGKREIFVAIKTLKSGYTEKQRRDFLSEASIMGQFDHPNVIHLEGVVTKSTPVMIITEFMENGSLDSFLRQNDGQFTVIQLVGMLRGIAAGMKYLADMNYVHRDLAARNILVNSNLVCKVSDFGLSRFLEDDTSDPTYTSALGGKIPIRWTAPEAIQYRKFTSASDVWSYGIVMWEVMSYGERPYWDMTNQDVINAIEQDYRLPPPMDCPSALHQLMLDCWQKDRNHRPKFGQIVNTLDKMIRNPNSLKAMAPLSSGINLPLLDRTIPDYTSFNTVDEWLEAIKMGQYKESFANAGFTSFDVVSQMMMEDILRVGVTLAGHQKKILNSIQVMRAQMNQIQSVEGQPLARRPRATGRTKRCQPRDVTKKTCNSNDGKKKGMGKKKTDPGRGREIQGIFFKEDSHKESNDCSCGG

In order of rising inhibition:
1. CC(C)(CO)CNC(=O)c1ccc2c(c1)/C(=N/Nc1ccc(S(N)(=O)=O)cc1)C(=O)N2  -4.35%
2. COc1ccc(-c2cc3c(N)ncnc3o2)cc1  -3.46%
3. CCn1c(-c2nonc2N)nc2c(C#CC(C)(C)O)ncc(OC3CCNCC3)c21  -2.87%
4. CCn1cc(-c2ccnc3[nH]ccc23)c(-c2cccc(NC(=O)Nc3ccc(OCc4ccccc4)cc3)c2)n1  -2.33%
5. CCc1nn2ncccc2c1-c1ccnc(NC2CC2)n1  -1.23%
6. CNC(=O)c1cncc(/C=C/c2ccccc2Cl)c1  -0.8%
7. c1ccc(-c2nc3n(c2-c2ccc4c(c2)OCO4)CCC3)nc1  1.03%
8. CC1=C(C(=O)Nc2cc(Cl)c3[nH]ncc3c2)C(c2ccc(C(F)(F)F)cc2)CC(=O)N1 (stereo unspecified)  1.63%
9. N#Cc1c(NC(=O)c2ccc(F)cc2)sc2c1CCCC2  2.69%
10. CNC(=O)c1cc(-c2ccc(F)cc2)cc(-c2ccc(S(=O)(=O)N3CCCC3)cc2)c1N  2.73%
11. Fc1ccc(-c2cc(-c3c[nH]nc3-c3ccccn3)ccn2)cc1  3.6%
12. COc1cc(N2CCN(C(C)C)CC2)ccc1Nc1nc(Nc2ccc(F)cc2C(N)=O)c2cc[nH]c2n1  4.59%
13. CCn1c(-c2nonc2N)nc2cnc(Oc3cccc(NC(=O)c4ccc(N(C)C)cc4)c3)cc21  5.07%
14. NS(=O)(=O)c1ccc(Nc2ncc(-c3ccccc3)o2)cc1  5.54%
15. COc1ccc2c(-c3ccnc(Nc4cccc(OC(F)(F)F)c4)n3)cnn2n1  5.72%
16. CN1CCC(n2cnc(-c3ccc(F)cc3)c2-c2ccnc(N)n2)CC1  5.98%
17. COC(=O)c1sc(-n2cnc3cc(OC)c(OC)cc32)cc1OCc1ccccc1C(F)(F)F  6.43%
18. CCn1c(-c2nonc2N)nc2ccccc21  6.72%
19. O=C(Nc1n[nH]c2cc(-c3ccc(F)cc3)ccc12)C1CC1  6.99%
20. Cc1cccc2c1NC(=O)/C2=N\Nc1ccc(S(N)(=O)=O)cc1  7.03%
21. COc1ccc(CNC(=O)c2ccc(-c3cc(-c4nnc(C)o4)ccc3C)cc2)cc1  7.58%
22. COc1ccc(-c2cc(-c3c[nH]nc3-c3ccccn3)ccn2)cc1  7.99%
23. NS(=O)(=O)c1ccc(N/N=C2\C(=O)Nc3ccc4ncccc4c32)cc1  8.06%
24. Clc1ccc(-c2nn3ncccc3c2-c2ccnc(Nc3ccccc3)n2)cc1  8.11%
25. Fc1cccc(COc2ccc(Nc3ncnc4sc(-c5ccco5)cc34)cc2Cl)c1  9.21%
26. c1cc(-c2cnn3nc(N4CCOCC4)ccc23)nc(NC2CC2)n1  10.2%
27. COc1cccc(-c2c[nH]c3c(N/N=C/c4ccncc4)ncnc23)c1  10.3%
28. COc1ccc2[nH]c3c4[nH]c5ccc(OC)cc5c4c4c(c3c2c1)C(=O)NC4=O  10.7%
29. CN1CCC(n2cnc(-c3ccc(F)cc3)c2-c2ccnc(Nc3ccccc3)n2)CC1  12.9%
30. COc1cc(Nc2nccc(Nc3ccc4c(C)n[nH]c4c3)n2)cc(OC)c1OC  19.3%
31. COC(=O)Nc1nc2ccc(Oc3ccc(NC(=O)Nc4cccc(Cl)c4)cc3)cc2[nH]1  36.9%
32. COc1ccc(-c2oc3ncnc(N)c3c2-c2ccc(NC(=O)Nc3cc(C(F)(F)F)ccc3F)cc2)cc1  85.7%
33. Cc1ccc(O)cc1Nc1ccnc2cc(-c3ccccn3)ccc12  90.5%
